The text below walks through data of PubChem BioAssay (NCATS).

Inconclusive results are not listed. A call without a number means that no potency is given here. The source made the active and inactive calls. The call rests on the fitted dose curve; in most records, active means well fitted inhibition curve with a large enough effect; inconclusive means small, poorly fitted or top-dose-only effect, or effect the other way; inactive means flat fitted curve, though single readings scatter.

ATP-dependent 6-phosphofructokinase (Trypanosoma brucei brucei), sequence (O15648 whole entry, looked up): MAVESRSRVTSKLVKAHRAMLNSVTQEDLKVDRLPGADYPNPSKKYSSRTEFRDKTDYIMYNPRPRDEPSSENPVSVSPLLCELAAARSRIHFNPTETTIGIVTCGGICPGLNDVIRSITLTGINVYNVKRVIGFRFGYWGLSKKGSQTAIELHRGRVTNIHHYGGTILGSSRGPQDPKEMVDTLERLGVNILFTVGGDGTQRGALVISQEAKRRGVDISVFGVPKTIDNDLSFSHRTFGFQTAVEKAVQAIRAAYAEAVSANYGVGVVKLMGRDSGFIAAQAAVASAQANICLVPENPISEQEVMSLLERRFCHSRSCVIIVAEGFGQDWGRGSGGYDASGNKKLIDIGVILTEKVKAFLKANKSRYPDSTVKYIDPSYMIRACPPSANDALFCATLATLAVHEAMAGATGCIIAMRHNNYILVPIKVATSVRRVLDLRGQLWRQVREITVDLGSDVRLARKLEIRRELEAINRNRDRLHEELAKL

This experiment addresses ATP-dependent 6-phosphofructokinase (Trypanosoma brucei brucei) (UniProt O15648). Nature of the experiment: qHTS Assay to Find Inhibitors of T. brucei phosphofructokinase: hit validation (AID 492961).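 Further: luminescence reports ADP formed as PFK phosphorylates fructose-6-phosphate with ATP.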 The settings on record: T. brucei PFK, ADP-Glo luminescence; series mostly up to 51.4 µM. A digest of the protocol:
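Inhibition of parasite PFK is measured as reduced ADP formation, quantified via luciferase after ATP depletion. Assay used 0.1 mM ATP, 0.5 mM F6P, 1.25 nM enzyme, 45 min incubation.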
A general note: In qHTS, concentration-response curves come from the screen itself.
For the compound `CCCCCCCCOc1ccc(C(=O)c2ccccc2)c(O)c1`, the Potency result was “inactive”. The same measure for `O=C(CCN1CCN2CCCC2C1)N1c2ccccc2Sc2ccc(Cl)cc21` (stereo unspecified): “inactive”; for `COc1cc(C(=S)N2CCOCC2)ccc1O`: “inactive”; for `O=C(Nc1ncc([N+](=O)[O-])s1)c1cccs1`: “inactive”.

Turning to `Cc1cc(C)cc(OCC2CNC(=O)O2)c1` (stereo unspecified), the Potency entry is “inactive”. For `CCCCCCCCCCCCSCCOCCO` the value was “inactive”; for `Cc1ncc(CO)c(C=O)c1O`, “inactive”.

Take `NS(=O)(=O)Cc1noc2ccccc12`: the Potency result is “inactive”. `COc1ccccc1N1CCN(CCCCNC(=O)c2ccc(-c3ccc(C(C)=O)cc3)cc2)CC1`: the Potency entry was “inactive”. For `NC(=S)N/N=C/c1cccnc1` the value was “inactive”; for `CC(=O)Nc1ccc(S(=O)(=O)Nc2ccc([N+](=O)[O-])cc2)cc1`, “inactive”. As to `CCOCCn1c(N2CCCN(C)CC2)nc2ccccc21`, the Potency result is “inactive”. Regarding `CCNC(=O)/C=C/c1cccc(Br)c1`, the Potency result is “inactive”. With `Cc1ccc(S(=O)(=O)NC(=O)NC2CCCC2)cc1`, the Potency entry was “inactive”. As to `Cl/C(=C\n1cncn1)c1ccc(Cl)cc1Cl`, the Potency result was “inactive”. In the case of `CCCCCCCCCCCCCCCCO`, the Potency result is “inactive”. For `NS(=O)(=O)c1ccc(Cl)c(S(N)(=O)=O)c1` the value was “inactive”. For `NCCNC(=O)c1ccc(Cl)cn1` the value was “inactive”. The same measure for `NC(=O)n1c(O)c(C(=O)c2cccs2)c2cc(Cl)ccc21`: “inactive”. Take `CCc1oc2ccccc2c1C(=O)c1cc(I)c(O)c(I)c1`: the Potency entry was “inactive”. In the case of `CCOc1ccccc1C(N)=O`, the Potency result was “inactive”. The same measure for `CCOC(=O)Nc1ccc2c(c1)N(C(=O)CCN1CCOCC1)c1ccccc1S2`: “inactive”; for `CN(C)CCC[C@@]1(c2ccc(F)cc2)OCc2cc(C#N)ccc21`: “inactive”. `CN1CCN(C2=Nc3ccccc3Sc3ccc(Cl)cc32)CC1`: the Potency entry was “inactive”. In the case of `O=C(O)P(=O)(O)O`, the Potency entry is “inactive”. For `O=C(CCCN1CC=C(n2c(=O)[nH]c3ccccc32)CC1)c1ccc(F)cc1` the value was “inactive”.

As for `NCc1ccccc1Sc1ccccc1CO`, the Potency result is “inactive”. The same measure for `COc1ccc(CN(CCN(C)C)c2ncccn2)cc1`: “inactive”; for `C/C=C/c1ccc(O)c(OC)c1`: “inactive”. As for `CC(=O)N[C@@H](CCC(=O)O)C(=O)O`, the Potency result is “inactive”.

In the case of `O=C(O)CCC(=O)Nc1ccc(S(=O)(=O)Nc2nccs2)cc1`, the Potency result is “inactive”. For `CC(C)[N+](C)(C)CC(O)COc1cccc2ccccc12` (stereo unspecified) the value was “inactive”; for `O=C(O)C(Cc1cc(I)c(O)c(I)c1)c1ccccc1` (stereo unspecified), “inactive”. For `Cc1cc(NS(=O)(=O)c2ccc(N)cc2)nc(C)n1` the value was “inactive”; for `C[N+]1(CC2COC(c3ccccc3)(C3CCCCC3)O2)CCCCC1` (stereo unspecified), “inactive”; for `N/C(=N\N=C\c1ccc(Cl)cc1)N/N=C/c1ccc(Cl)cc1`, “inactive”.
